nsP2pro primary = blocks chikungunya virus nsP2 protease peptide cleavage. Q8JUX6. FRET peptide cleavage, nsP2pro, fluorescence 1 h. Potency, µM (doses to about 24.9 µM), without a hit: top-dose activity change, negative = inhibition, hits mostly inhibitors. 1.1% of 31,000 active; further: nearly all actives have a fitted effect of over 60% in size
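Enzyme 150 nM, substrate 2.5 uM (both final); Tris-HCl 10 mM pH 8.0 + 0.01% Tween 20; cpd up to 25 uM, 7 pts; 15 min preinc., 1 h RT; fluorescence ex 525/em 598.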
CHIKV nsP2 cell = inhibits CHIKV nsP2 protease in cells; shares compounds with nsP2pro primary; cell-based CHIKV nsP2 protease reporter assay; Potency, µM (titrated, usually from 51.1 µM), for inactives: at the top dose activity change, negative = inhibition, hits mostly inhibitors; 10% of 450 active; AID 1964100; further: nearly all actives have a fitted effect of over 70% in size
CHIKV NSP2 FL = selectivity test for CHIKV nsP2 protease inhibitors: full-length NSP2. 39% of 410 active. shares compounds with nsP2pro primary. Potency, µM (series often up to 50.7 µM), without a hit: at the highest dose activity change, negative = inhibition, hits mostly inhibitors. Full-length CHIKV NSP2 protease enzymatic counterscreen; further: nearly all actives have a fitted effect of over 65% in size
Furin counter = selectivity counter-screen for CHIKV nsP2 protease inhibitors: human furin | shares compounds with nsP2pro primary | Recombinant human furin enzymatic counterscreen, fluorogenic substrate | Potency, µM (series often up to 50.6 µM), inactives show at the top dose activity change, negative = inhibition, most hits filed as inhibitors | 6% of 410 active
NS23 peptide cs = nsP2pro inhibition on native NS2/3 peptide substrate. Purified CHIKV nsP2 protease, endogenous NS2/3 peptide cleavage. Potency, µM (titrated, usually from 51 µM), without a hit: at the top dose activity change, negative = inhibition, hits mostly inhibitors. AID 1964103. shares compounds with nsP2pro primary. 34% of 410 active; further: nearly all actives have a fitted effect of over 55% in size
Papain counter = selectivity counter-screen for CHIKV nsP2 protease inhibitors: papain. shares compounds with nsP2pro primary. purified papain protease activity, enzymatic inhibition. Potency, µM (top dose mostly 51 µM), for the others: at the highest dose activity change, negative = inhibition, usual class: inhibitors. 5% of 410 active
nsP2pro conf qHTS = CHIKV nsP2 protease inhibition, confirmatory qHTS; 43% of 410 active; CHIKV nsP2 protease enzymatic activity, qHTS; shares compounds with nsP2pro primary; AID 1964105; Potency, µM (titrated, usually from 25.5 µM), for inactives: at the top dose activity change, negative = inhibition, usual class: inhibitors; further: nearly all actives have a fitted effect of over 75% in size
HCV NS3 counter = inhibits HCV NS3/4A protease in an nsP2pro selectivity counterscreen; HCV NS3/4A protease biochemical counterscreen; shares compounds with nsP2pro primary; 20% of 410 active; AID 1964106; Potency, µM (highest dose often 50.9 µM), actives largely listed as inhibitors; further: nearly all actives have a fitted effect of over 55% in size
An asterisk follows results filed as active; i = inactive; ? = inconclusive; [ ] = another dose, or the depositor's remark. Shown is part of a subset that was picked to be rich in hits. The call rests on the fitted dose curve. On the % scale 0 is the no-effect control and ±100 the full control effect; potency means the concentration at half of the fitted maximal effect.

SMILES	nsP2pro primary	others
COc1ccc(C(=O)NCC(c2ccco2)S(=O)(=O)c2cccs2)cc1OC (stereo unspecified)	-17%
CN(C)CCc1c[nH]c2ccc(CN3CCN(C)S3(=O)=O)cc12	?	CHIKV nsP2 cell=14%;CHIKV NSP2 FL=-4%;Furin counter=2%;NS23 peptide cs=-6%;Papain counter=0%;nsP2pro conf qHTS=-25%;HCV NS3 counter=i
OC[C@H]1O[C@H](OC[C@H]2O[C@H](O[C@]3(CO)O[C@H](CO)[C@@H](O)[C@@H]3O)[C@H](O)[C@@H](O)[C@@H]2O)[C@H](O)[C@@H](O)[C@H]1O	-18%
CCCCCCO[C@@H](C)c1cccc(-c2csc(NC(=O)c3cc(Cl)c(/C=C(\C)C(=O)O)c(Cl)c3)n2)c1OC	6%
CN1c2cccnc2CN(Cc2ccc(C(F)(F)F)cc2)CC[C@H]1CO	6%[39.2 µM]
N#Cc1ccc(CNc2nc(-c3ccccc3C(F)(F)F)nc3ccccc23)cc1	-7%
O=C(Nc1ccc(Cl)c(S(=O)(=O)N2CCOCC2)c1)c1ccccc1	-5%
C=C(C(=O)O)C1CC2=C(C)C(=O)CC2C(C)CC1O (stereo unspecified)	4.4µM*	CHIKV nsP2 cell=?;CHIKV NSP2 FL=?;Furin counter=-5%;NS23 peptide cs=?;Papain counter=-3%;nsP2pro conf qHTS=?;HCV NS3 counter=i
Cc1ccc(SCC(=O)Nc2cccc(-c3nc4cc(Cl)ccc4o3)c2C)cc1	-24%
Cc1cnc(-c2ccccc2C(F)F)nc1NCC1CN(c2cnccn2)C1	2%
O=C(NCc1ccnc2[nH]ccc12)c1ccccc1Cl	4.5µM*	CHIKV nsP2 cell=24µM*;CHIKV NSP2 FL=4.7µM*;Furin counter=-15%;NS23 peptide cs=19µM*;Papain counter=-10%;nsP2pro conf qHTS=12µM*;HCV NS3 counter=3µM*
Cc1ccnc(NC(=S)N2CCCc3ccc(C(F)(F)F)cc32)c1	i
CN[C@@H]1[C@@H](O)[C@@H](O[C@@H]2[C@@H](O)[C@H](O[C@H]3O[C@H]([C@@H](C)NC)CC[C@H]3N)[C@@H](N)C[C@H]2N)OC[C@]1(C)O	-4%
CCN(CCNC(=O)C1CCCCC(=O)N1C)Cc1ccccc1 (stereo unspecified)	-4%
CC(C)(C)NC(=O)[C@@H]1C[C@@H]2CCCC[C@H]2CN1C[C@@H](O)[C@H](Cc1ccccc1)NC(=O)[C@H](CC(N)=O)NC(=O)c1ccc2ccccc2n1	-9%
CC(=O)Nc1ccc(C2(C(=O)NCc3ccc(F)cc3)CCC2)cc1	i
S=C(Nc1cc(Cl)ccn1)N1CCN(c2cccc(Cl)c2Cl)CC1	i
O=C(O)CSc1cc(NS(=O)(=O)c2ccc(Br)cc2)c2ccccc2c1O	1µM*	CHIKV nsP2 cell=?;CHIKV NSP2 FL=4.1µM*;Furin counter=-18%;NS23 peptide cs=1.8µM*;Papain counter=18µM*;nsP2pro conf qHTS=0.8µM*;HCV NS3 counter=?
CN(C)c1cccc(-c2nccc(N3CCC(C(N)=O)CC3)n2)c1	i
O=C(O/N=C1\c2ccccc2-c2nc3ccccc3nc21)c1ccco1	?	CHIKV nsP2 cell=1%;CHIKV NSP2 FL=3.7µM*;Furin counter=-10%;NS23 peptide cs=?;Papain counter=2.6µM*;nsP2pro conf qHTS=3.2µM*;HCV NS3 counter=i
CN(C)S(=O)(=O)N1CC(CNC(=O)C2CC2)C2(CCCCC2)C1 (stereo unspecified)	i
CC(C)C(=O)N1Cc2ccccc2NC(=O)C12CCNC2 (stereo unspecified)	-8%[39.2 µM]
CCCNC(=O)N[C@@H]1CCC[C@@H](C(=O)NCCOC)CC(=O)N(C)C1	4µM*	CHIKV nsP2 cell=21%;CHIKV NSP2 FL=15µM*;Furin counter=?;NS23 peptide cs=24µM*;Papain counter=4%;nsP2pro conf qHTS=4.1µM*;HCV NS3 counter=?
CCCCOC(=O)C(=O)Nc1cccc(-c2nn[nH]n2)c1	-1%
COc1cccc(-c2cccc(C(=O)N3CCN(C(=O)Cc4cccc(Cl)c4)CC3)c2)c1	i
SMILES	nsP2pro primary	others
O=[S+]([O-])(Nc1ccc(N2CCNCC2)cc1)c1ccc(NCc2ccc(Cl)cc2O)cc1	-14%
C=C1C(=O)O[C@@H]2C(OC(=O)/C(C)=C\C)/C(C)=C\C(=O)/C=C(\C)C[C@H](O)[C@@H]12 (stereo partly specified)	?	CHIKV nsP2 cell=?;CHIKV NSP2 FL=-11%[33.5 µM];Furin counter=-6%[33.5 µM];NS23 peptide cs=?;Papain counter=-12%[33.5 µM];nsP2pro conf qHTS=-23%[16.7 µM];HCV NS3 counter=?
O=C(O)CC1CCC(c2ccc(NC(=O)c3nnc(Nc4ccc(F)c(F)c4)o3)cc2)CC1 (stereo unspecified)	6%
O=C(C[C@H](CSc1ccccc1)C(=O)O)c1ccc(-c2ccc(Cl)cc2)cc1	-5%
O=C(O)C1=NOC2CN(Cc3cscn3)CC12 (stereo unspecified)	-12%[39.2 µM]
CC=CC1=C(C(=O)O)N2C(=O)[C@@H](NC(=O)[C@H](N)c3ccc(O)cc3)[C@H]2SC1	-8%[10 µM]
COc1cccc(CN2Cc3cc(NC(=O)Cc4cccs4)ccc3OCC2=O)c1OC	5%
CC(C)c1cc(C(=O)NCc2cccnc2Oc2cccc(C(F)(F)F)c2)n[nH]1	i
CCOC(=O)c1c(NC(=O)CCCOc2ccc(C(C)(C)C)cc2)sc2c1CCCC2	-13%
Cc1cc(C)cc(NC(=O)c2cnn(-c3ccc(C)c(C)c3)c2C2CCNCC2)c1	-16%
CS(=O)(=O)c1ccc(OCC2(CNCc3cccc(C(F)(F)F)c3)C[C@@H](O)[C@@H](O)C2)cc1 (stereo partly specified)	-8%
CC(C)(C)n1nc(Cc2cccc([N+](=O)[O-])c2)c2c(N)ncnc21	i
Cc1ccc(C#Cc2cc(-c3nn(-c4nc(C(=O)O)cs4)c(CC4CC4)c3Cc3ccc(S(N)(=O)=O)c(F)c3)ccc2F)o1	4µM*	CHIKV nsP2 cell=0.13µM*;CHIKV NSP2 FL=?;Furin counter=-22%;NS23 peptide cs=56%;Papain counter=23µM*;nsP2pro conf qHTS=-52%;HCV NS3 counter=i
O=S(=O)(NC[C@H]1O[C@@H](CO)[C@@H](O)[C@H]1N1CCN(c2ccc(F)cc2)CC1)c1ccc(F)cc1	-19%
O=C1Nc2ccc(Cl)cc2/C1=C\c1cc(Cl)c(O)c(Cl)c1	i
CC1=CC(O)CC(C)(C)C1/C=C/C(C)=C/C=C/C(C)=C/C=C/C=C(C)/C=C/C=C(C)/C=C/C1=C(C)CC(O)CC1(C)C (stereo unspecified)	-26%
CS(=O)(=O)c1ncc(N(Cc2ccccc2)Cc2ccco2)c(C(=O)Nc2cccc(C(F)(F)F)c2)n1	-5%
O=[N+]([O-])c1cccc(CNc2ccc(S(=O)(=O)Nc3nccs3)cc2)c1O	2%
CCCNC(=O)N[C@@H]1CCC[C@@H](C(=O)N(CC)CC)CC(=O)N(C)C1	5.6µM*	CHIKV nsP2 cell=9%;CHIKV NSP2 FL=24µM*;Furin counter=?;NS23 peptide cs=17µM*;Papain counter=-3%;nsP2pro conf qHTS=8.2µM*;HCV NS3 counter=?
COc1cc(C(=O)O)cc(OC)c1O	?	CHIKV nsP2 cell=-4%;CHIKV NSP2 FL=?;Furin counter=-2%;NS23 peptide cs=i;Papain counter=-6%;nsP2pro conf qHTS=2%;HCV NS3 counter=i
Clc1ncoc1-c1c[nH]c2ccccc12	?	CHIKV nsP2 cell=-13%;CHIKV NSP2 FL=-18%;Furin counter=-2%;NS23 peptide cs=-26%;Papain counter=-13%;nsP2pro conf qHTS=-22%;HCV NS3 counter=i
COC1CCN(c2cc(-c3ccsc3)nc3c(C)noc23)CC1	i
C[C@@H]1O[C@@H](O[C@H]2[C@@H]3C=CO[C@@H](O[C@@H]4O[C@H](CO)[C@@H](O)[C@H](O)[C@H]4O)[C@@H]3[C@@]3(CO)O[C@@H]23)[C@H](O)[C@H](OC(=O)/C=C/c2ccc(O)c(O)c2)[C@H]1O	?	CHIKV nsP2 cell=6%[17.6 µM];CHIKV NSP2 FL=-6%[17.3 µM];Furin counter=-7%[17.3 µM];NS23 peptide cs=-17%[17.2 µM];Papain counter=-11%[17.2 µM];nsP2pro conf qHTS=-14%[8.62 µM];HCV NS3 counter=i

Source: PubChem BioAssay (National Center for Advancing Translational Sciences (NCATS))
